In PubChem BioAssay AID926 (National Center for Advancing Translational Sciences (NCATS), 2007):
Values joined by “and” are separate entries in the source; they are usually repeats but may differ in a detail not shown here. Equal values may be shown once. About 350 (0.48%) of roughly 73,000 compounds were called active. Inconclusive results (about 17%) are left out. Calls come from the whole dose curve; as a rule, active = well fitted activation curve with a large enough effect in the main read-out, with a control signal flat (not every such curve was filed as active); inconclusive = small, poorly fitted or top-dose-only effect, or a change in a side signal; inactive = no such curve, though single readings can be large or run the other way; reference of the percent scale not stated here. The full list was thinned out, with actives kept by preference.

Experiments:
[1] = qHTS Assay for Agonists of the Thyroid Stimulating Hormone Receptor; conditions: HEK293-CNG-TSHR cells, membrane potential dye, cAMP; measured here: parental cells max response
From the text: (§1) NIH Chemical Genomics Center [NCGC]
(§2) NIH Molecular Libraries Screening Centers Network [MLSCN]
(§3) PI Name: Dr. Marvin Gershengorn, NIH
(§4) Thyroid Stimulating Hormone Receptor
(§5) TSH is an alpha/beta heterodimeric glycoprotein hormone secreted from the anterior pituitary gland which belongs to the glycoprotein hormone family. The actions of TSH are mediated by a seven-transmembrane receptor, which upon TSH binding couples preferentially to the G-alpha (s) protein (Gs), resulting in activation of adenylate cyclase and increase in cyclic adenosine 3', 5' monophosphate (cAMP). The TSH receptor (THSR) is mainly expressed in thyroid follicular cells and regulates their growth and function. Recombinant TSH is used to activate TSHR in patients with thyroid cancer receiving thyroid hormone suppression therapy and to screen for residual tumor after surgery, but it is expensive and must be administered intramuscularly. An orally active small molecule TSHR agonist would serve as an invaluable research tool for studying TSHR pharmacology and physiology, and would have multiple advantages in therapeutic settings. However, no selective small molecule agonist of the TSH receptor exists, and no small molecule screen for TSHR agonists has ever been reported.
(§6) This cell based assay utilized a cyclic nucleotide gated ion channel (CNG) as a biosensor for cAMP induction by potential TSHR agonists.
(§7) HEK 293 cells stably expressing the TSHR as well as a modified CNG were purchased from BD biosciences. Stimulation of cAMP production causes the CNG to open and subsequent membrane depolarization to occur. A fluorescent membrane potential dye (BD biosciences) was utilized to detect cAMP stimulation in TSHR cells.
(§8) The cells were maintained in DMEM medium (Invitrogen) containing 10 % FBS (Hyclone), 100 units/ml Penicillin, 100 ug/ml Streptomycin (Invitrogen), and 250 ug/ml Geneticin (Invitrogen) and 1 ug/ml Puromycin (Invitrogen) at 37C in 5% CO2. HEK 293 cells expressing CNG but without TSHR (parental cells) were used in concert to control for compounds signaling through endogenous receptors and targets of HEK 293 cells.
(§9) NCGC Assay Protocol Summary:
(§10) High Throughput Screening. Freshly passaged cells (TSHR or parental) were dispensed into 1536-well assay plates at 4 ul/well in DMEM containing phenol red (Invitrogen), 10% FCS (Hyclone), and 100 units/ml Penicillin, 100 ug/ml Streptomycin (Invitrogen) and incubated at 37 C with 5% CO2 for 20 to 36 hrs before the robotic screening. The screen was initiated by addition of 4 ul/well membrane potential dye containing 100 uM RO 20-1724 (Sigma Aldrich), followed by 60 min incubation at room temperature to allow for dye equilibration across the cell membrane. 23 nl/well compound or control was then added to the assay plates, which were incubated for additional 30 min before reading a Envision fluorescence plate reader (Perkin Elmer) in bottom-read mode for fluorescence intensity (emission at 590 nm).
(§11) Keywords: Thyroid-stimulating hormone TSH, TSHR, TSHR agonist, quantitative high throughput screening, qHTS, HTS, probe identification, CNG, cAMP, cyclic nucleotide gated ion channel PubChem

[2] = molecular target: Thyrotropin receptor (Homo sapiens) (UniProt P16473); assay: as above; conditions: HEK293-CNG-TSHR cells (CNG channel as cAMP sensor), membrane potential dye, cAMP; series mostly up to 57.1 µM
Thyrotropin receptor (Homo sapiens), sequence (P16473 whole entry, looked up): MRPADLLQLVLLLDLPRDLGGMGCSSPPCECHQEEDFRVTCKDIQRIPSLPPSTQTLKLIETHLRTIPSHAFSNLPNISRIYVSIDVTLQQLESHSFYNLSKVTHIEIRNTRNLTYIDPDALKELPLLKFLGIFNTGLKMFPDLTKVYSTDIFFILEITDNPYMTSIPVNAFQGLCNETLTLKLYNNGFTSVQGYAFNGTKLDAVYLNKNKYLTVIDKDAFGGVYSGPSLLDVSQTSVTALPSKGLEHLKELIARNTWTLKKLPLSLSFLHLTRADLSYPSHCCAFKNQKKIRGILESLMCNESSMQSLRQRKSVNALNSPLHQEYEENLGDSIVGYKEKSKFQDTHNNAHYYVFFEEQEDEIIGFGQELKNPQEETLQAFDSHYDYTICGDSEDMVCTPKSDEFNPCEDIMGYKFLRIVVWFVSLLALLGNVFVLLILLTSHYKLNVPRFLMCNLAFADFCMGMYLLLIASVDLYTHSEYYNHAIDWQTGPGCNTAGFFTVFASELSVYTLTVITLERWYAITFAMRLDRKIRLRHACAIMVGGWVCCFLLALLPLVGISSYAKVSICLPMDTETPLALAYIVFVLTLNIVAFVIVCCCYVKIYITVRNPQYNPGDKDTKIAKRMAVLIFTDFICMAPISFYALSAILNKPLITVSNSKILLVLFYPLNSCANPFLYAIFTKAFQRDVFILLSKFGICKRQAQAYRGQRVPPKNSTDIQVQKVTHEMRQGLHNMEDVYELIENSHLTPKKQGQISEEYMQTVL
From the text: as §1, §2, §3, §4, §5, §6, §7, §8, §9, §10, §11
Potency is the fitted concentration of half-maximal effect.

| Compound | activation [1] | Potency [2] | activation [2] |
| --- | --- | --- | --- |
| CCCCNc1nc2c(c(=O)[nH]c(=O)n2C)n1CCOc1ccccc1 | 0.873% | inactive |  |
| CCCNC(=O)OC[C@@H]1O[C@H](c2ccccc2)C=C[C@@H]1Oc1ccc(OC)cc1 | 1.38% |  | 1.94% [at 11.4 µM] (inactive) |
| CC(C)CN1CCc2nc(-c3ccccc3)c3c(c2C1)COC(C)C3 (centres undefined) | -2.08% |  | -2.84% [at 11.4 µM] (inactive) |
| COc1ccc(OC)c(NC(=O)CSc2nc(N)c(-c3ccccc3)c(=O)[nH]2)c1 | 9.04% | 25.1 µM (active) |  |
| CC1CCCCN1CCCNC(=O)c1ccc(-n2c(=O)c(=O)[nH]c3ccccc32)cc1 (centres undefined) | -4.46% | inactive |  |
| Cc1cc(C)cc(C#CC2C=CC(Oc3ccc(C4CCCC4)cc3)C(CO)O2)c1 (centres undefined) | 16.7% |  | 5.07% [at 11.4 µM] (inactive) |
| CCOC(=O)c1c(NC(=O)CCC(=O)NCc2ccco2)sc2c1CCCC2 | 12.9% | inactive |  |
| Cn1c(=O)c(-c2ccccc2)nc2cnc(N3CCNCC3)nc21 | 4.18% | inactive |  |
| CCN(CC)CCCCn1c(-c2ccccc2)nc2c(N3CCOCC3)nc(C)nc21 | 25% | inactive |  |
| COc1ccc2c(c1)C=CC1(O2)N(CCO)c2ccccc2C1(C)C (centres undefined) | 16.4% | 15.8 µM (active) |  |
| CCCn1c(C)nc2c(NCCCCN(CC)CC)nc(C)nc21 | 4.8% | inactive |  |
| Cn1nc(-c2ccc(N3CCOCC3)c(NC(=O)c3ccccc3)c2)c2ccccc2c1=O | 29.3% | 25.1 µM (active) |  |
| Cc1ccc2oc(=O)ccc2c1 | 1.36% | inactive |  |
| CCOc1ccccc1Oc1cn[nH]c1-c1ccc(OC)cc1O | 7.48% | inactive |  |
| Cc1cccc(C(=O)O)c1[N+](=O)[O-] | 15% | inactive |  |
| CC(C)(C)c1ccc(OC2C=CC(C#Cc3ccccc3)OC2CO)cc1 (centres undefined) | 12.6% |  | 1.96% [at 11.4 µM] (inactive) |
| O=C(Cn1nnc(-c2ccccc2)n1)NCc1ccc2c(c1)OCO2 | 12.1% | inactive |  |
| CCNC(=S)NCC | -3.45% | inactive |  |
| O=C(CCn1c(=O)oc2ccccc21)Nc1ccon1 | 5.04% | inactive |  |
| O=C(COc1cccc(-n2cnnn2)c1)NCCC1=CCCCC1 | -0.416% | inactive |  |
| CC(C)[C@@H](OCc1ccccc1)[C@H](C)/C=N\OC[C@@H](C)[C@H](OCc1ccccc1)C(C)C | 2.03% |  | 1.85% [at 11.4 µM] (inactive) |

| Compound | activation [1] | Potency [2] | activation [2] |
| --- | --- | --- | --- |
| CNC(=O)c1c(NC(=O)c2ccc(S(=O)(=O)N3CCOCC3)cc2)sc2c1CCC2 | 0.0362% | inactive |  |
| Cc1occc1C(=O)N1CCCc2ccccc21 | 23.6% | inactive |  |
| O=C(CC(Cc1ccccc1)C(=O)O)NCCc1ccc2c(c1)OCO2 (centres undefined) | 9.45% | inactive |  |
| CC1CCN(C(=O)CSc2ccc3nnc(-c4cccc(F)c4)n3n2)CC1 | 0.67% | inactive |  |
| Cc1ccc(S(=O)(=O)N2CCCC2C(=O)NCc2ccco2)cc1 (centres undefined) | -0.0422% | 12.6 µM (active) |  |
| CCc1cc(=O)oc2cc(C)cc(OC(C)C(=O)O)c12 (centres undefined) | 10.3% | inactive |  |
| O=C(O)c1ccc(Cl)c(S(=O)(=O)Nc2ccccc2Cl)c1 | 5.29% | inactive |  |
| c1ccc2nc(C3=NCCN3)cnc2c1 | -2.21% | inactive |  |
| Cc1ccc(CCn2c3c(c4ccccc42)CN(C)CC3)cn1 | 19.4% | inactive |  |
| C=CCOC(=O)COCCC(C)C | 1.07% | inactive |  |
| COc1cccc([C@H]2Oc3ccc(OC)cc3/C(=N\OCC[C@@H]3C=C[C@H](OC(C)=O)[C@H](COC(C)=O)O3)[C@@H]2O)c1 | 1.81% |  | 9.23% [at 11.4 µM] (inactive) |
| O=C(O)CCC(=O)NCc1ccc2[nH]c3c(c2c1)CCCC3 | -0.484% | inactive |  |
| CCC(C)(C)N=C(NC#N)Nc1cccnc1 | 0.273% | inactive |  |
| CSc1ccc(Cl)c(C(=O)OCC(=O)N2CC(C)OC(C)C2)c1 (centres undefined) | 6.62% | inactive |  |
| COc1ccc(/C=C/NC(=O)Cc2ccc(OC)c(OC)c2)cc1 | 28.5% and 7.24% |  | 10.9% [at 11.4 µM] (inactive) and -1.69% [at 11.4 µM] (inactive) |
| O=C1C[C@@H](O)[C@@H](O)[C@H]2[C@@H]3C(=O)N(Cc4ccc5c(c4)OCO5)C(=O)[C@@H]3CC[C@H]12 | 0.478% and -2.17% |  | 1.51% [at 11.4 µM] (inactive) and -4.05% [at 11.4 µM] (inactive) |
| COc1cccc(-c2nnc(N(C)C(=O)c3ccno3)s2)c1 | 11% |  | -1% [at 11.4 µM] (inactive) |
| CO[C@H]1COC(=O)[C@H](Cc2ccccc2)NC(=O)C/C=C\[C@@H](C)[C@H](OC)COC(=O)C/C=C\[C@@H]1C | 25.1% |  | 10.2% [at 11.4 µM] (inactive) |
| COCCCNC(=O)COc1cc(C)c(Cl)c(C)c1 | 3.68% | inactive |  |
| CCCC[C@@H]1C[C@H]1C(NC(=O)c1ccc(-c2ccccc2)cc1)c1ccc(-c2ccccc2)cc1 (some centres undefined) | 1.42% | inactive |  |
| CO[C@H]1COC(=O)[C@@H](OCc2ccccc2)/C=C\[C@H](C)[C@@H](OC)COC(=O)[C@H](OCc2ccccc2)/C=C\[C@@H]1C | -2.98% |  | -1.59% [at 11.4 µM] (inactive) |
